# Source: PMC7862700, “An all-to-all approach to the identification of sequence-specific readers for epigenetic DNA modifications on cytosine”
# Key:
# Test in all cases: DAPPL (digital affinity profiling via proximity ligation, sequencing); 10 mM Tris-HCl pH 7.5, 50 mM NaCl, 1 mM DTT, 4% glycerol, room temperature, 30 min; GST-TFs on glutathione beads, 16-mer random dsDNA library, 0.1% formaldehyde crosslink after washing; high values mean tight binding
# FEV = target: T1, FEV (Homo sapiens, UniProt Q99581 1-238); settings: protein: recombinant; tags: N-terminal GST; dsDNA, one strand shown
# T1 sequence: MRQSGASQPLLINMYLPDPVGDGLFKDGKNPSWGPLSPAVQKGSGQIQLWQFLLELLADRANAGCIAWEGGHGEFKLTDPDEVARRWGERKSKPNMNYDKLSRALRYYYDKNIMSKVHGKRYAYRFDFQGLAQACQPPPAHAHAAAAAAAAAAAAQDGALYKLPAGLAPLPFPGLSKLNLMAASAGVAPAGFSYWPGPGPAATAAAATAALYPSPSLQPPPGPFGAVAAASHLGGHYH
# Procedure, shortened: (§1)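 Human transcription factors were made in yeast as GST fusions, captured on glutathione beads and barcoded with DNA. With a tag-only sample included, the pool was incubated with 200 nmole of a random double-stranded 16-mer DNA library in Tris/NaCl/DTT/glycerol buffer at room temperature for 30 min, then crosslinked with 0.1% formaldehyde after washing, ligated by proximity, amplified and sequenced. For binding signal, each hexamer's read frequency for a factor is divided by its frequency for the tag-only sample.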
# ETV5 = ETV5 (Homo sapiens, UniProt P41161 1-510); settings: protein: recombinant; tags: N-terminal GST; dsDNA, one strand shown
# Procedure, shortened: as §1
# HSF1 = HSF1 (Homo sapiens, UniProt Q00613 1-529); settings: protein: recombinant; tags: N-terminal GST; chain copies: 3; dsDNA, one strand shown
# Procedure, shortened: as §1
# SPIC = target: T2, SPIC (Homo sapiens, UniProt Q8N5J4 1-248); settings: protein: recombinant; tags: N-terminal GST; dsDNA, one strand shown
# T2 sequence: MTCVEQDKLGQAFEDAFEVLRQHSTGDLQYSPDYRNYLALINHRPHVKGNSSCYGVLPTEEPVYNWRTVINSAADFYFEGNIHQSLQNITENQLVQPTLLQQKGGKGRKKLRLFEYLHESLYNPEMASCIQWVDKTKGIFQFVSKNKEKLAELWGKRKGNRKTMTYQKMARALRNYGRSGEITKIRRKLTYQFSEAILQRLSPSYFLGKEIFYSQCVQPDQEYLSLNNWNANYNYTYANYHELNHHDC
# Procedure, shortened: as §1
# ELF4 = ELF4 (Homo sapiens, UniProt Q99607 1-663); settings: protein: recombinant; tags: N-terminal GST; dsDNA, one strand shown
# Procedure, shortened: as §1
# ELK4 = target: T3, ELK4 (Homo sapiens, UniProt P28324-2 1-405); settings: protein: recombinant; tags: N-terminal GST; dsDNA, one strand shown
# T3 sequence: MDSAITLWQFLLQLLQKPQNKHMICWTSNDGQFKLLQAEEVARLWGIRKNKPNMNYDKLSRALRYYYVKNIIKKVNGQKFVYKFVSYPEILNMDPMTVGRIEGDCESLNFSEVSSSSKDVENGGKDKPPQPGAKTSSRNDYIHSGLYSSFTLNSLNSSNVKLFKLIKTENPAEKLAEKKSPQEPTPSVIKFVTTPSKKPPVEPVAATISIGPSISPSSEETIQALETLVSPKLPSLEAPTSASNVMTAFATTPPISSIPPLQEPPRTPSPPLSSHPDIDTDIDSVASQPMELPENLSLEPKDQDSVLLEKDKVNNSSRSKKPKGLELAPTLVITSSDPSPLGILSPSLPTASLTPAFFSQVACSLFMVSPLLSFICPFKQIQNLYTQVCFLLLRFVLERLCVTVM
# Procedure, shortened: as §1
# ETV2 = target: T4, ETV2 (Homo sapiens, UniProt O00321 1-342); settings: protein: recombinant; tags: N-terminal GST; dsDNA, one strand shown
# T4 sequence: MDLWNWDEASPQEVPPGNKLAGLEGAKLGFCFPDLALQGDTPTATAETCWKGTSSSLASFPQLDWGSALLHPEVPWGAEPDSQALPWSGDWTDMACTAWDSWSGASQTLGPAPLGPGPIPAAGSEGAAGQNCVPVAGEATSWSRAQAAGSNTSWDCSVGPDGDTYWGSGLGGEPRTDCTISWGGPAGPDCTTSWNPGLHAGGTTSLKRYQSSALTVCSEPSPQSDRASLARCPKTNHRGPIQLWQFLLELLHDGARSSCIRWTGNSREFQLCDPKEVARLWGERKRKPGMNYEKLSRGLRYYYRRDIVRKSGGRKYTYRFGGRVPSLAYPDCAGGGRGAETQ
# Procedure, shortened: as §1
# ELF3 = target: T5, ELF3 (Homo sapiens, UniProt P78545 1-371); settings: protein: recombinant; tags: N-terminal GST; dsDNA, one strand shown
# T5 sequence: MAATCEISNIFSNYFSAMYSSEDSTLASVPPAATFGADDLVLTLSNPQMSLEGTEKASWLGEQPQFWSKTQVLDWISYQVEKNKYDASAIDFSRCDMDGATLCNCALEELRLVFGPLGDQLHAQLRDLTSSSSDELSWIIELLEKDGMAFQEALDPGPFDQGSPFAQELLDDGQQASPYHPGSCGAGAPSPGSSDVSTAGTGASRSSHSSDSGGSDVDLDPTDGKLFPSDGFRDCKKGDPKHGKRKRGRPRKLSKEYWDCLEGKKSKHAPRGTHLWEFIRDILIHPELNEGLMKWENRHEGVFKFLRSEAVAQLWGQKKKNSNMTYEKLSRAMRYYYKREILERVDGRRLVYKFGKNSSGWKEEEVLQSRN
# Procedure, shortened: as §1
# CRX = CRX (Homo sapiens, UniProt O43186 1-299); settings: protein: recombinant; tags: N-terminal GST; dsDNA, one strand shown
# Procedure, shortened: as §1
# ETV1 = ETV1 (Homo sapiens, UniProt P50549 1-477); settings: protein: recombinant; tags: N-terminal GST; dsDNA, one strand shown
# Procedure, shortened: as §1
# ERF = target: T6, ERF (Homo sapiens, UniProt P50548 1-548); settings: protein: recombinant; tags: N-terminal GST; dsDNA, one strand shown
# T6 sequence: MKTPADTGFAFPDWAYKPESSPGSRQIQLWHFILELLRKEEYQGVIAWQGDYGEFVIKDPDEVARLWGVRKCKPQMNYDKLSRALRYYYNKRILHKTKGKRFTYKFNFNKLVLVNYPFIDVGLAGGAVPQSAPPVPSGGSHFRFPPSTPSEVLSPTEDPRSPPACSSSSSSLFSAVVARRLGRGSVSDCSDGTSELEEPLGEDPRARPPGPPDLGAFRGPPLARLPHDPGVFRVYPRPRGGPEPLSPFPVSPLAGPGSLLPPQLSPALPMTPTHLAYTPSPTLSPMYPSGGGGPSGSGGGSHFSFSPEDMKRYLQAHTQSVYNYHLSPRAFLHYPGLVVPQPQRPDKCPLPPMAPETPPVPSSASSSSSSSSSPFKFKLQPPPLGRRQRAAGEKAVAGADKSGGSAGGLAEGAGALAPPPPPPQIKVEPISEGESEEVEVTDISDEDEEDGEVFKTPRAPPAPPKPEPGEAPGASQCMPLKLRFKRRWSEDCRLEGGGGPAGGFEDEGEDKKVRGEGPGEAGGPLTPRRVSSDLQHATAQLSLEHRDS
# Procedure, shortened: as §1
# ETV3L = target: T7, ETV3L (Homo sapiens, UniProt Q6ZN32 1-361); settings: protein: recombinant; tags: N-terminal GST; dsDNA, one strand shown
# T7 sequence: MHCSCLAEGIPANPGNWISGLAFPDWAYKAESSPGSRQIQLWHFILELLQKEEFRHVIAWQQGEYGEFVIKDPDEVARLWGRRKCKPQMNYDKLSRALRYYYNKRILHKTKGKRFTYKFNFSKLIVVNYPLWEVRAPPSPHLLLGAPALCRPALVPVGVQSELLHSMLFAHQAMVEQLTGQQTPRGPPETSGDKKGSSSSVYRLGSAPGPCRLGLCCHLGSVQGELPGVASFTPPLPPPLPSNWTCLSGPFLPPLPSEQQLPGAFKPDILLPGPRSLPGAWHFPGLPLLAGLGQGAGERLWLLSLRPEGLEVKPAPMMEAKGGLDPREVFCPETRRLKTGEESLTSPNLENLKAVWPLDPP
# Procedure, shortened: as §1
# ETS2 = target: T8, ETS2 (Homo sapiens, UniProt P15036 1-469); settings: protein: recombinant; tags: N-terminal GST; dsDNA, one strand shown
# T8 sequence: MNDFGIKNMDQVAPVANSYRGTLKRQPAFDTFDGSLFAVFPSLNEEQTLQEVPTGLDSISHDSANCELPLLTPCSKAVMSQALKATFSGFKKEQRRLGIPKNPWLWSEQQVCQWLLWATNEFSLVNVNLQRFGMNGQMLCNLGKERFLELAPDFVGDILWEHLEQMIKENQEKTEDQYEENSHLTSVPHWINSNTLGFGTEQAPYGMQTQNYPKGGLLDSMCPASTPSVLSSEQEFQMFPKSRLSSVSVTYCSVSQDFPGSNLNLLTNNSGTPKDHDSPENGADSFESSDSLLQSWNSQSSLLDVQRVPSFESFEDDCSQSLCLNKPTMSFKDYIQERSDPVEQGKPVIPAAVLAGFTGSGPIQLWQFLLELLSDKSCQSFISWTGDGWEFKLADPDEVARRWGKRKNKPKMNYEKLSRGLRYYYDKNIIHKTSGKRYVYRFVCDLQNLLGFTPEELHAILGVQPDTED
# Procedure, shortened: as §1
# SPDEF = target: T9, SPDEF (Homo sapiens, UniProt O95238 1-335); settings: protein: recombinant; tags: N-terminal GST; dsDNA, one strand shown
# T9 sequence: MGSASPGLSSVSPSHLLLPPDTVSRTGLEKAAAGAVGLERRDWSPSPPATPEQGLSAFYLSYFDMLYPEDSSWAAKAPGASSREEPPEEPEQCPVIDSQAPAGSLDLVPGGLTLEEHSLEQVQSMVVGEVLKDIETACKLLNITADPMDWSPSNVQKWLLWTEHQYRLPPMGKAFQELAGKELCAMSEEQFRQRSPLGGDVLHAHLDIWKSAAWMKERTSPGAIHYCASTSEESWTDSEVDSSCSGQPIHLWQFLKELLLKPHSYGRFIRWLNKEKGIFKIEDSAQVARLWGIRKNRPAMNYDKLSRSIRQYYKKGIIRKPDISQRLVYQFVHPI
# Procedure, shortened: as §1
# ETV7 = target: T10, ETV7 (Homo sapiens, UniProt Q9Y603 1-341); settings: protein: recombinant; tags: N-terminal GST; dsDNA, one strand shown
# T10 sequence: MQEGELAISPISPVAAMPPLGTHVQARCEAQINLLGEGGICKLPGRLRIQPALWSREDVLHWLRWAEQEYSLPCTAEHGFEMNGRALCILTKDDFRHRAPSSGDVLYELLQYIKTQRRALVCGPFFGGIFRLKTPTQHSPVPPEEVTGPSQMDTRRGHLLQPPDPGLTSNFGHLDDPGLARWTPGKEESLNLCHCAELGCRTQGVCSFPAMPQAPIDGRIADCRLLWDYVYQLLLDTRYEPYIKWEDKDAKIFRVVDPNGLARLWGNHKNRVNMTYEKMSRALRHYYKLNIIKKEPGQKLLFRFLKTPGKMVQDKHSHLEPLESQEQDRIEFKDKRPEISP
# Procedure, shortened: as §1
# ELF5 = target: T11, ELF5 (Homo sapiens, UniProt Q9UKW6-2 1-255); settings: protein: recombinant; tags: N-terminal GST; dsDNA, one strand shown
# T11 sequence: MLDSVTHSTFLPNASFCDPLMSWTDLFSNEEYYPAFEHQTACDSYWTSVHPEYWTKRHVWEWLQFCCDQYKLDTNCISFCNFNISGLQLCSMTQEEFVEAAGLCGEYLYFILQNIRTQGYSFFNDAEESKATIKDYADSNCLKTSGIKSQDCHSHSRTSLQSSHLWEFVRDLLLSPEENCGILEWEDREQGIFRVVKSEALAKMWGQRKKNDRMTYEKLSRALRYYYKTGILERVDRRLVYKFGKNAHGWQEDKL
# Procedure, shortened: as §1
# ETV3 = target: T12, ETV3 (Homo sapiens, UniProt P41162-2 1-143); settings: protein: recombinant; tags: N-terminal GST; dsDNA, one strand shown
# T12 sequence: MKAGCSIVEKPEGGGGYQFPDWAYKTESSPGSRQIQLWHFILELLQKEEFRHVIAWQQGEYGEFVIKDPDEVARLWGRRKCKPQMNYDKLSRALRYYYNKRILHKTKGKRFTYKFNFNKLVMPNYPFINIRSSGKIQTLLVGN
# Procedure, shortened: as §1
# ETV6 = ETV6 (Homo sapiens, UniProt P41212 1-452); settings: protein: recombinant; tags: N-terminal GST; dsDNA, one strand shown
# Procedure, shortened: as §1
# ELF4, sequence (Q99607 whole entry): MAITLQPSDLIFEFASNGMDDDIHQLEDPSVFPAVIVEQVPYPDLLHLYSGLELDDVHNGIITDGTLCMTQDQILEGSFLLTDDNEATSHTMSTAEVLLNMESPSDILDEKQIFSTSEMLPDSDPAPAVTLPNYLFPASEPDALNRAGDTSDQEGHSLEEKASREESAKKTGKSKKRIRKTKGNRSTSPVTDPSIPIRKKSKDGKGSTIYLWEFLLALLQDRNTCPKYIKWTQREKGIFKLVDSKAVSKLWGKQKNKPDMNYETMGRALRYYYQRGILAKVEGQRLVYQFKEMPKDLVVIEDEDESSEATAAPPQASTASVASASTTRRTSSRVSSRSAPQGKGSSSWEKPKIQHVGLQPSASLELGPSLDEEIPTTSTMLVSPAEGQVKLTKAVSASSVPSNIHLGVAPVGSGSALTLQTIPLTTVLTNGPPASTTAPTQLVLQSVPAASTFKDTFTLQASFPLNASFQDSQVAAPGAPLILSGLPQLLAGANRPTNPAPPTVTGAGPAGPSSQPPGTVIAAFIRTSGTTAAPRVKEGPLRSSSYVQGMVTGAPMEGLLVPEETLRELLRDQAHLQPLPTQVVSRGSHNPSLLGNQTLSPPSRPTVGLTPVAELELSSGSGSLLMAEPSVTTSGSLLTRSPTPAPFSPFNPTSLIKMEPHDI
# ETV6, sequence (P41212 whole entry): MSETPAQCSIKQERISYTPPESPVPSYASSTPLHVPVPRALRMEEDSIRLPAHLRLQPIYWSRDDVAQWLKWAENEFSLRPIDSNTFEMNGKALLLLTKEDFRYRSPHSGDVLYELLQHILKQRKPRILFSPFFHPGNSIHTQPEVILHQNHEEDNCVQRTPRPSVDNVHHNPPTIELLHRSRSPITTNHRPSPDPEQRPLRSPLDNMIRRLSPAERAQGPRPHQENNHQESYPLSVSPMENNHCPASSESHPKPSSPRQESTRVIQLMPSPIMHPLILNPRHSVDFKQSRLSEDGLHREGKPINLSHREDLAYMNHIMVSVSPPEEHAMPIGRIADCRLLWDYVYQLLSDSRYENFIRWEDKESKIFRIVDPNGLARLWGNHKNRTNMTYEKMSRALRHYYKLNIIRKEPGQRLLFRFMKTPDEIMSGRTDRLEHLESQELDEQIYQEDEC
# CRX, sequence (O43186 whole entry): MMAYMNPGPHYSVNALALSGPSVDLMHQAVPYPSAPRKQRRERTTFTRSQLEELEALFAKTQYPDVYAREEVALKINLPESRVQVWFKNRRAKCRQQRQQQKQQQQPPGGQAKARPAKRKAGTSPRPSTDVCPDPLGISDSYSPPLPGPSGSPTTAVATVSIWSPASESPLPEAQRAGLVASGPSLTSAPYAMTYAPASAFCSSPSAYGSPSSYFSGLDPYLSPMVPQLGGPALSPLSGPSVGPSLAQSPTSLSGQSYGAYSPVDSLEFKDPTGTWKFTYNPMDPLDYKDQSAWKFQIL
# ETV1, sequence (P50549 whole entry): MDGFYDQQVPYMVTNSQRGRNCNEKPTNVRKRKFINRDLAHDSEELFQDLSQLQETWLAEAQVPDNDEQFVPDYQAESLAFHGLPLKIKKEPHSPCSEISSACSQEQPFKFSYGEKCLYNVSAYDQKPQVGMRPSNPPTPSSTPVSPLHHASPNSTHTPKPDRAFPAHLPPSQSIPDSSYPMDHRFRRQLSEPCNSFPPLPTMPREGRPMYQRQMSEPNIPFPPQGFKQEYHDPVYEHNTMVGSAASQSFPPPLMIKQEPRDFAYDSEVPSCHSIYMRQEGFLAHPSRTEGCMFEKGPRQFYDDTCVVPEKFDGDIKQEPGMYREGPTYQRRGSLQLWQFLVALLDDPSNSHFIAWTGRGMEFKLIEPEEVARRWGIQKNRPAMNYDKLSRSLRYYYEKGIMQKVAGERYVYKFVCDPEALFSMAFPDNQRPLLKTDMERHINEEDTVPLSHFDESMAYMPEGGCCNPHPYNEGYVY
# HSF1, sequence (Q00613 whole entry): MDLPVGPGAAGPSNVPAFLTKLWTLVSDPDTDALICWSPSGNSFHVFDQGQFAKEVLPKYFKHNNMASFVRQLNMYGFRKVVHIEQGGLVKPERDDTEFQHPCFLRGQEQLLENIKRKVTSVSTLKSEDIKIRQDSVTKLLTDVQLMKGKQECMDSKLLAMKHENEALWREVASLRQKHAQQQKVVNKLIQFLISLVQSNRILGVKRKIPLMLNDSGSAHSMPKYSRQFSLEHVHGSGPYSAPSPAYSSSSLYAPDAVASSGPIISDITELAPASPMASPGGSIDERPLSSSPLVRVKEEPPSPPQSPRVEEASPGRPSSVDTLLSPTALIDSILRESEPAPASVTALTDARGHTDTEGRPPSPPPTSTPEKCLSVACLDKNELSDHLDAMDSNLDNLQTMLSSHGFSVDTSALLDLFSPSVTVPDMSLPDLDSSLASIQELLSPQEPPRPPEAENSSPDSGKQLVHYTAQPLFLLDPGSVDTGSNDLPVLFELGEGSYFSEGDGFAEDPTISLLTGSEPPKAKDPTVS
# ETV5, sequence (P41161 whole entry): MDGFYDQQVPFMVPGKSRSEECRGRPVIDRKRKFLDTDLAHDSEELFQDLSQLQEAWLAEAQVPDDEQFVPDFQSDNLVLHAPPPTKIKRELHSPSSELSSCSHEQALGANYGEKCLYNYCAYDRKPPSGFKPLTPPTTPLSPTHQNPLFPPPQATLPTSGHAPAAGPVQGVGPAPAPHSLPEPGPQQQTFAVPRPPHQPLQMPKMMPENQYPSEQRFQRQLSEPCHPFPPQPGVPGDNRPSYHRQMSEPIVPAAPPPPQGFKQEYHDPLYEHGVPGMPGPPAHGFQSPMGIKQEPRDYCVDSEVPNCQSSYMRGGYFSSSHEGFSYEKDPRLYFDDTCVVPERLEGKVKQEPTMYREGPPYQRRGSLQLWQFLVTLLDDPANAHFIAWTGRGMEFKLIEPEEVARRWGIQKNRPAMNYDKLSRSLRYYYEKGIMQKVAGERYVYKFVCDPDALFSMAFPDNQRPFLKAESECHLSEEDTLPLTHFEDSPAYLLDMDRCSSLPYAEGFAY
sequence,measurement,setting,value
CTTAGG,binding signal,FEV,"1.11 fold enrichment (6-mer frequency, TF over GST control)"
same,binding signal,ETV5,"1.15 fold enrichment (6-mer frequency, TF over GST control)"
same,binding signal,HSF1,"1.29 fold enrichment (6-mer frequency, TF over GST control)"
same,binding signal,SPIC,"1.3 fold enrichment (6-mer frequency, TF over GST control)"
same,binding signal,ELF4,"1.16 fold enrichment (6-mer frequency, TF over GST control)"
same,binding signal,ELK4,"1.04 fold enrichment (6-mer frequency, TF over GST control)"
same,binding signal,ETV2,"1.23 fold enrichment (6-mer frequency, TF over GST control)"
same,binding signal,ELF3,"1.49 fold enrichment (6-mer frequency, TF over GST control)"
same,binding signal,CRX,"1.8 fold enrichment (6-mer frequency, TF over GST control)"
same,binding signal,ETV1,"1.19 fold enrichment (6-mer frequency, TF over GST control)"
same,binding signal,ERF,"1.12 fold enrichment (6-mer frequency, TF over GST control)"
same,binding signal,ETV3L,"1.01 fold enrichment (6-mer frequency, TF over GST control)"
same,binding signal,ETS2,"1.23 fold enrichment (6-mer frequency, TF over GST control)"
same,binding signal,SPDEF,"1.06 fold enrichment (6-mer frequency, TF over GST control)"
same,binding signal,ETV7,"1.17 fold enrichment (6-mer frequency, TF over GST control)"
same,binding signal,ELF5,"1.11 fold enrichment (6-mer frequency, TF over GST control)"
same,binding signal,ETV3,"1.1 fold enrichment (6-mer frequency, TF over GST control)"
same,binding signal,ETV6,"1.15 fold enrichment (6-mer frequency, TF over GST control)"
